Experimental data published in publication PMC10726135, “HNF4α isoforms regulate the circadian balance between carbohydrate and lipid metabolism in the liver”.
Whole data set: some 18,000 sequences, median “log2 normalized intensity” near 0.39, cut for the highest 2% near 6.6. The list comes from a sample in which the highest values are over-represented; it also holds similar and randomly drawn sequences.

Target: T1, HNF4alpha2 (COS-7 nuclear extract) (Homo sapiens, UniProt P41235 1-474)
T1 sequence: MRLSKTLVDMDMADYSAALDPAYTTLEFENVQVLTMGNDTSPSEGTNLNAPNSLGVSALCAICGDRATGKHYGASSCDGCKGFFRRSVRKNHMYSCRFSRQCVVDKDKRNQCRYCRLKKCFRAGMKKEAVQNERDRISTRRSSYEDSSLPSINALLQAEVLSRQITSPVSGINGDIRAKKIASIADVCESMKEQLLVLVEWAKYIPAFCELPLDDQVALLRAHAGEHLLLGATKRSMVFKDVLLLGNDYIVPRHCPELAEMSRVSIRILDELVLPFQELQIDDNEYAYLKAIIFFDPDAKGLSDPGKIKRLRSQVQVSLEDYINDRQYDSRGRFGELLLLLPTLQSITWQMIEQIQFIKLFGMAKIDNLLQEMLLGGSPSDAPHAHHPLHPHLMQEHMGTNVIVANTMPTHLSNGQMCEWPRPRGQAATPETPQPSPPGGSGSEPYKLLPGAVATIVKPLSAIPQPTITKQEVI
Assay: protein-binding microarray; COS-7 nuclear extract on double-stranded Agilent 4x180k PBM; binding buffer, salt, pH and temperature not given in the material; high values mean tight binding
Settings: chain copies: 2; label: 3' end of strand 1 on the slide; dsDNA, one strand shown
Summary of the method: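 The binding signal is Agilent software's gProcessedSignal after background correction and normalization. Arrays were a custom Agilent SurePrint G3 4x180k design of double-stranded ~60-nt oligonucleotides with ~44,000 test sequences in quadruplicate, probed with nuclear extracts of COS-7 cells transiently expressing a human HNF4α isoform. Scans were made at 2-µm resolution on an Agilent G2565CA scanner.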

Sequence | binding signal [log2 normalized intensity]
TTTCCCCGTCCCAAGCTGAGGTCTGGTGTCGCCTAGGGAGATTAGAGTATCGGTCGA | 2.59
CCCCCCACCCCACACACACACAGCATTCCAGCCTAGGGAGATTAGAGTATCGGTCGA | 5.05
CAACTAGGGCAAAGGTTAGCTTGGACAGAGGCCTAGGGAGATTAGAGTATCGGTCGA | 2.72
AGCTGGGCCTGTGCTGGGGACAAAAGCTGAGCCTAGGGAGATTAGAGTATCGGTCGA | -0.959
CTCTGCAAACATTTATTTTGTGTGCTAGATGCCTAGGGAGATTAGAGTATCGGTCGA | 1.54
GTGGCTACCTGTGCAGATATTTAACCTTTGGCCTAGGGAGATTAGAGTATCGGTCGA | 4.11
CTGATTTAGCTATTTGACCTTCGGCCTCAAGCCTAGGGAGATTAGAGTATCGGTCGA | 8.16
AGCAAACACAAACTATGACCTTTGAAACTTGCCTAGGGAGATTAGAGTATCGGTCGA | 7.13
CTAATGGAGAGGATGGGGACAAAGGTCAAGGCCTAGGGAGATTAGAGTATCGGTCGA | 7.24
CTGAATGGAATGAAGATACTGGATAACCTTGCCTAGGGAGATTAGAGTATCGGTCGA | 0.695
TGGGCTCGGCGCTCCGCTTACTCGGCCTGGGCCTAGGGAGATTAGAGTATCGGTCGA | -0.994
TCGGAATGTCTGGGCAAAGGGGAGGTTATCGCCTAGGGAGATTAGAGTATCGGTCGA | 0.29
CCTATATAGTTGAGATTGTAACCGTAAATGGCCTAGGGAGATTAGAGTATCGGTCGA | 1.55
CTTCTTTGAAAGTTTGGTGGACTTTGGCCGGCCTAGGGAGATTAGAGTATCGGTCGA | 9.62
ACCCCAAAACCCCCAAAGGTGAGTAGGGCCGCCTAGGGAGATTAGAGTATCGGTCGA | 2.67
CTAGGCTCCAGGGCACTGCCCTTTGGAACCGCCTAGGGAGATTAGAGTATCGGTCGA | 6.71
TAATTCTTCTTTGAAAGTTTGGTGGACTTTGCCTAGGGAGATTAGAGTATCGGTCGA | 6.32
ATGGTGGAGGGTCTTGCTTTGATGTTGATGGCCTAGGGAGATTAGAGTATCGGTCGA | 1.58
GAGAGAGAGAGAGGTGGGCAAAGGTCTCAAGCCTAGGGAGATTAGAGTATCGGTCGA | 2.55
ACCAACCTGTCCAAAGGTCATCTGTCACTCGCCTAGGGAGATTAGAGTATCGGTCGA | 5.7
GGGTCAGAACCTGCCCATGACCTTTGGACTGCCTAGGGAGATTAGAGTATCGGTCGA | 11.1
AATAGTGACCTCTGCTGGCCAGTGGAAAACGCCTAGGGAGATTAGAGTATCGGTCGA | 1.08

Sequence | binding signal [log2 normalized intensity]
TACCATGGGAGACCTCAGGGGTCATCAGATGCCTAGGGAGATTAGAGTATCGGTCGA | 2.49
TTTGGAATTTGACCTCATTTGCTCCCAGTGGCCTAGGGAGATTAGAGTATCGGTCGA | 3.85
CCTTTGAGGAGGCCTTTCCTGACCCCTCCTGCCTAGGGAGATTAGAGTATCGGTCGA | 4.34
ATTCCCTCCAGCAGGGGATGCCCTTTGACCGCCTAGGGAGATTAGAGTATCGGTCGA | 8.91
CTTTGTTTACTTAACCTTTGATCATATGCAGCCTAGGGAGATTAGAGTATCGGTCGA | 5.18
GGGCGTGTGTTAGACTTTGGACCTGGCCTGGCCTAGGGAGATTAGAGTATCGGTCGA | 7.25
AACTTCTTCCAATGAAAGGTTAACCTGCTGGCCTAGGGAGATTAGAGTATCGGTCGA | 1.36
GAGCGCTTTGAGGCCTATGGCGAAAAAGGAGCCTAGGGAGATTAGAGTATCGGTCGA | -0.829
TTATCTCAGATGAGACTTTGGACTTTTGAAGCCTAGGGAGATTAGAGTATCGGTCGA | 7.12
TGGGTATGTCTGTAGGTAAGCACAAAGTACGCCTAGGGAGATTAGAGTATCGGTCGA | 1.92
GATCAAAGGTCGGTTTTAGGACAACATGAGGCCTAGGGAGATTAGAGTATCGGTCGA | 4.52
TTCACCCCATTTTGTCCCTCCCTGCAGCTGGCCTAGGGAGATTAGAGTATCGGTCGA | 4.07
ATCGCCCTTTGAGGAGGCCTTTCCTGACCCGCCTAGGGAGATTAGAGTATCGGTCGA | 2.78
TGGGTTCAAAGGTCAGAAAAAGCTGACGCCGCCTAGGGAGATTAGAGTATCGGTCGA | 6.84
CTCTTCAGAATGGCCTGCCCATCCCCCCAAGCCTAGGGAGATTAGAGTATCGGTCGA | 5.18
TCCAGCATTCTTTTCCCCATACCAGGCAGTGCCTAGGGAGATTAGAGTATCGGTCGA | 2.37
TGCCCTTGACTTTTTGTGGGGGCAGATGTTGCCTAGGGAGATTAGAGTATCGGTCGA | 1.86
TGCTCTCTCATGCCCTTTGCCTCCCTGCATGCCTAGGGAGATTAGAGTATCGGTCGA | 3.45
CGAGCATGGCCGCTCCGCGAGGTGAGCCATGCCTAGGGAGATTAGAGTATCGGTCGA | 0.717
CCACAGAATCGCCCCACCCTGCCTGGGTAGGCCTAGGGAGATTAGAGTATCGGTCGA | 1.35
ACTGACCTTTGAGAGTCAACACTGAAATAGGCCTAGGGAGATTAGAGTATCGGTCGA | 1.42
GCCACATTCCCCGACTCCTGGGTGTGAGATGCCTAGGGAGATTAGAGTATCGGTCGA | 0.517

Sequence | binding signal [log2 normalized intensity]
GGAGACCTGAAACTAGACCAAGAAGACTTTGCCTAGGGAGATTAGAGTATCGGTCGA | -0.974
TGGTGGGGAATGCTAGGACTCATTCTCCCCGCCTAGGGAGATTAGAGTATCGGTCGA | 0.442
AGTGCGATGATCATGGCTCACTGCACCTTGGCCTAGGGAGATTAGAGTATCGGTCGA | 0.629
TCTTTCAGTGTTGACCTTTGAACATTTCTTGCCTAGGGAGATTAGAGTATCGGTCGA | 8.04
CTCTGTGCTCCCAGTTCCCTCATTAGTAACGCCTAGGGAGATTAGAGTATCGGTCGA | 1.33
GCCCTCCCCCAGAGAGAACAGTCCTACAAAGCCTAGGGAGATTAGAGTATCGGTCGA | 2.08
TTCCTCCCACTCTGACATCCCCCTTTCTCTGCCTAGGGAGATTAGAGTATCGGTCGA | 3.26
ATTTGGACTTTTACTCTTAGAGATAATGGGGCCTAGGGAGATTAGAGTATCGGTCGA | 2.13
CAACTTTCTCCTCCAGGACCTTGCCCTTTAGCCTAGGGAGATTAGAGTATCGGTCGA | 4.23
GACCTTTGACCTTTATACCTGTACGTTACTGCCTAGGGAGATTAGAGTATCGGTCGA | 7.39
ATGTGGTCCTAAGACTAACCTTTGACCATCGCCTAGGGAGATTAGAGTATCGGTCGA | 7.45
CCCTCCCCCCACTCAAAATAGGAGTTAAGGGCCTAGGGAGATTAGAGTATCGGTCGA | 2.45
TGCCTCCTTCAAGGATTAGCAGATAAATCTGCCTAGGGAGATTAGAGTATCGGTCGA | -0.904
TTGACCTTCTCTGTTAACCCTTTGCAGCCCGCCTAGGGAGATTAGAGTATCGGTCGA | 2.61
ATGTCTCCAGAAACCAACCTTTGATCATTCGCCTAGGGAGATTAGAGTATCGGTCGA | 4.87
TTTGGACTTTGGACTTGGGACTTTCGAGTTGCCTAGGGAGATTAGAGTATCGGTCGA | 7.8
TTGACCTTTATACCTGTACGTTACTCTGTAGCCTAGGGAGATTAGAGTATCGGTCGA | 3.65
CTAGTTAAGTCACTGGGCTGATGACCTTTGGCCTAGGGAGATTAGAGTATCGGTCGA | 6.19
ACTTTGACCTTGTTTTCAATGACTACCTGTGCCTAGGGAGATTAGAGTATCGGTCGA | 1.84
ATTAGAGAACATGTACTTTGTACTGCTTATGCCTAGGGAGATTAGAGTATCGGTCGA | 4.15
CCCCTCAGTTTTTCTCTTTTGACCTTTGGAGCCTAGGGAGATTAGAGTATCGGTCGA | 8.9
TGCTCCAGTAAAAGCTCTACCTGACCTCCCGCCTAGGGAGATTAGAGTATCGGTCGA | 2.94

Sequence | binding signal [log2 normalized intensity]
GCTATCTTATCTTTGACCTTACCAGCCCACGCCTAGGGAGATTAGAGTATCGGTCGA | 2.3
GCCACGGTCAGCAATGTGGACTTTGTCCTGGCCTAGGGAGATTAGAGTATCGGTCGA | 9.67
ATAGCAAAAGTGACCTTTGCTCCAGTTCCCGCCTAGGGAGATTAGAGTATCGGTCGA | 7.8
TGTGCAGCTTTGTGTAAAACTTCAAAGAAGGCCTAGGGAGATTAGAGTATCGGTCGA | -0.427
GGCATTAATTCTTCTTTGAAAGTTTGGTGGGCCTAGGGAGATTAGAGTATCGGTCGA | 2.23
TGCCTTATCTGGTTCAAAGGTCATTTCTGCGCCTAGGGAGATTAGAGTATCGGTCGA | 6.58
TGACCTTTGCTCCAGTTCCCAATAATTTCCGCCTAGGGAGATTAGAGTATCGGTCGA | 4.46
ATGTGGTATTAACATGTAAATATGACCTTTGCCTAGGGAGATTAGAGTATCGGTCGA | 7.12
AACACAGGTGACCTTTGCTCCGGTTCCCAAGCCTAGGGAGATTAGAGTATCGGTCGA | 6.26
GGCTGAATGGGCAAAGGTCACAAGAGGTGCGCCTAGGGAGATTAGAGTATCGGTCGA | 4.6
AGATGGTCTCAGGTGGAGATAAGGAATTTGGCCTAGGGAGATTAGAGTATCGGTCGA | -0.171
GGCGTGACCCCCACTGCCTGCCTGCCAACTGCCTAGGGAGATTAGAGTATCGGTCGA | 2.89
TATACAAGAAAGAAAGAATGTTTGCTTCTGGCCTAGGGAGATTAGAGTATCGGTCGA | -0.716
GGTGGACTTTGGCCGTGAAGCCGTCCTGTCGCCTAGGGAGATTAGAGTATCGGTCGA | 5.03
CTGAGGAAGTGCTGACCTTTGGTCTAAACCGCCTAGGGAGATTAGAGTATCGGTCGA | 6.27
CCTGACCTGCCCTTTGTCCCTCCTGCTAGTGCCTAGGGAGATTAGAGTATCGGTCGA | 3.3
ATTTTCTCATCCCAGGGATAATGATAAAGAGCCTAGGGAGATTAGAGTATCGGTCGA | -0.184
ATAAGTTTTCTCATAAAACACCCACCTTGTGCCTAGGGAGATTAGAGTATCGGTCGA | -0.452
TGCACATTCCCTCCAGCAGGGGATGCCCTTGCCTAGGGAGATTAGAGTATCGGTCGA | 2.38
